# Measured values: PubChem BioAssay (NCATS)
# Inconclusive results are not listed. A call without a number means that no potency is given here. Calls of active or inactive are those of the source. Calls follow the shape of the dose curve; as a rule, active = well fitted inhibition curve with a large enough effect; inconclusive = small, poorly fitted or top-dose-only effect; inactive = flat fitted curve, though single readings scatter.
# Tested on: Zika virus NS2B-NS3 protease
# Assay: Primary screen GU AMC qHTS for Zika virus inhibitors (AID 1347154); also: nearly all actives have a fitted effect of over 70% in size
# Conditions: Zika NS2B-NS3 unlinked protease, AMC fluorogenic substrate; series mostly up to 54.1 µM
# Summary of the method: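 Unlinked Zika NS2B hydrophilic domain/NS3 protease domain noncovalent complex (25 nM final) in 10 mM Tris-HCl pH 8.0, 0.01% Tween 20, with AMC peptide substrate. Fluorescence (ex 340, em 450 nm) change over 15 min, room temperature; percent inhibition fitted to 4-parameter Hill equation.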
row,Compound,Potency
1,CC(=O)Oc1cccc(O)c1,inactive
2,O=c1[nH]c(=O)c2ccccc2o1,inactive
3,COc1ccc(C(=O)N2CCN(CC(=O)N3CCOCC3)CC2)cc1,inactive
4,CC(=O)NS(=O)(=O)c1ccc(N)cc1,inactive
5,C=CCSCC1Nc2cc(Cl)c(S(N)(=O)=O)cc2S(=O)(=O)N1 (stereo unspecified),inactive
6,C=CCNC(N)=S,inactive
7,Nc1ccc(C(=O)Oc2ccccc2)c(O)c1,inactive
8,NC(N)=NS(=O)(=O)c1ccc(N)cc1,inactive
9,C[C@@H](c1ncncc1F)C(O)(Cn1cncn1)c1ccc(F)cc1F (stereo partly specified),inactive
10,NNC(=O)CP(=O)(c1ccccc1)c1ccccc1,inactive
11,O=c1[nH]c2cc(C(F)(F)F)c(N3CCOCC3)cc2n(CP(=O)(O)O)c1=O,inactive
12,Nc1c2c(nc3c1CCC3)CCCC2,inactive
13,O=C(O)c1ccc[n+]([O-])c1,inactive
14,CC(=O)N[C@@H](CC(C)C)C(=O)O,inactive
15,CCN(CC)C(=O)c1cccc(C)c1,inactive
16,CC(=O)OC[C@H]1O[C@@](COC(C)=O)(O[C@H]2O[C@H](COC(C)=O)[C@@H](OC(C)=O)[C@H](OC(C)=O)[C@H]2OC(C)=O)[C@@H](OC(C)=O)[C@@H]1OC(C)=O,inactive
